In PubChem BioAssay AID1159580 (chemical genetic matrix, 2015):
The campaign covered roughly 5,500 compounds. About 2,000 (36%) were called active. Another 18% or so got no clear call; they are omitted. Cut-off read from the data, not from the text of the source: active = normalized growth mostly below about 0.91 (no sharp cut-off); inconclusive = no clear call, values can overlap the other calls; inactive = mostly above about 0.92. Some of the results follow.

Experiment: chemical genetic growth profiling, strain panel (AID 1159580);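 note: tested at 20 µM; growth read once vehicle control cultures reached saturation at 30 °C; 1 = growth at the plate median or of vehicle wells; lower values mean less growth of the strain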
Conditions: S. cerevisiae deletion strains, growth OD
[1] = locus YAR019C, strain CDC15, stronger effect = lower value
[2] = locus YBL105C, strain PKC1, stronger effect = lower value
[3] = locus YBR135W, strain CKS1, stronger effect = lower value
[4] = locus YBR136W, strain MEC1, stronger effect = lower value
[5] = locus YBR160W, strain CDC28, stronger effect = lower value
[6] = locus YDL017W, strain CDC7, stronger effect = lower value
[7] = locus YDL028C, strain MPS1, stronger effect = lower value
[8] = locus YDL101C, strain DUN1, stronger effect = lower value
[9] = locus YDL108W, strain KIN28, stronger effect = lower value
[10] = locus YDL132W, strain cdc53, stronger effect = lower value
[11] = locus YDL214C, strain PRR2, stronger effect = lower value
[12] = locus YDR052C, strain DBF4, stronger effect = lower value
[13] = locus YDR054C, strain cdc34, stronger effect = lower value
[14] = locus YDR226W, strain ADK1, stronger effect = lower value
[15] = locus YDR477W, strain SNF1, stronger effect = lower value
[16] = locus YER123W, strain YCK3, stronger effect = lower value
[17] = locus YER133W, strain GLC7, stronger effect = lower value
[18] = locus YFL009W, strain cdc4, stronger effect = lower value
[19] = locus YFL029C, strain CAK1, stronger effect = lower value
[20] = locus YFR003C, strain YPI1, stronger effect = lower value
[21] = locus YFR019W, strain FAB1, stronger effect = lower value
[22] = locus YFR028C, strain CDC14, stronger effect = lower value
[23] = locus YGR040W, strain KSS1, stronger effect = lower value
[24] = locus YGR052W, strain FMP48, stronger effect = lower value
[25] = locus YGR092W, strain DBF2, stronger effect = lower value
[26] = locus YHR030C, strain SLT2, stronger effect = lower value
[27] = locus YHR079C, strain IRE1, stronger effect = lower value
[28] = locus YHR082C, strain KSP1, stronger effect = lower value
[29] = locus YHR205W, strain SCH9, stronger effect = lower value
[30] = locus YIL147C, strain SLN1, stronger effect = lower value
[31] = locus YJL095W, strain BCK1, stronger effect = lower value
[32] = locus YJL128C, strain PBS2, stronger effect = lower value
[33] = locus YJL157C, strain FAR1, stronger effect = lower value
[34] = locus YJR016C, strain ILV3, stronger effect = lower value
[35] = locus YJR066W, strain TOR1 (second series), stronger effect = lower value
[36] = locus YJR066W, strain TOR1, stronger effect = lower value
[37] = locus YKL048C, strain ELM1, stronger effect = lower value
[38] = locus YKL067W, strain YNK1, stronger effect = lower value
[39] = locus YKL101W, strain HSL1, stronger effect = lower value
[40] = locus YKL193C, strain SDS22, stronger effect = lower value
[41] = locus YKL203C, strain TOR2, stronger effect = lower value
[42] = locus YLR113W, strain HOG1, stronger effect = lower value
[43] = locus YLR133W, strain CKI1, stronger effect = lower value
[44] = locus YLR403W, strain SFP1, stronger effect = lower value
[45] = locus YML070W, strain DAK1, stronger effect = lower value
[46] = locus YMR001C, strain CDC5, stronger effect = lower value
[47] = locus YMR205C, strain PFK2 (second series), stronger effect = lower value
[48] = locus YMR277W, strain FCP1, stronger effect = lower value
[49] = locus YNL006W, strain LST8, stronger effect = lower value
[50] = locus YNL020C, strain ARK1, stronger effect = lower value
[51] = locus YNL161W, strain CBK1, stronger effect = lower value
[52] = locus YNL183C, strain NPR1, stronger effect = lower value
[53] = locus YNL207W, strain RIO2, stronger effect = lower value
[54] = locus YNL222W, strain SSU72, stronger effect = lower value
[55] = locus YNL307C, strain MCK1 (second series), stronger effect = lower value
[56] = locus YOL078W, strain AVO1, stronger effect = lower value
[57] = locus YOL136C, strain PFK27, stronger effect = lower value
[58] = locus YOR061W, strain CKA2, stronger effect = lower value
[59] = locus YOR119C, strain RIO1, stronger effect = lower value
[60] = locus YOR231W, strain MKK1, stronger effect = lower value
[61] = locus YOR329C, strain SCD5, stronger effect = lower value
[62] = locus YPL031C, strain PHO85, stronger effect = lower value
[63] = locus YPL153C, strain RAD53, stronger effect = lower value
[64] = locus YPL204W, strain HRR25, stronger effect = lower value
[65] = locus YPL209C, strain IPL1, stronger effect = lower value
[66] = locus YPL256C, strain CLN2, stronger effect = lower value
[67] = locus YPR025C, strain CCL1, stronger effect = lower value
[68] = locus YPR106W, strain ISR1, stronger effect = lower value
[69] = locus YPR111W, strain DBF20, stronger effect = lower value
[70] = strain NNK1, stronger effect = lower value
[71] = strain TSCII, stronger effect = lower value

Measured: normalized growth

Oc1ccc(N=Nc2ccccn2)c(O)c1
active: [1] 0.0954 | [2] 0.0926 | [3] 0.0984 | [4] 0.0929 | [5] 0.0967 | [6] 0.0946 | [7] 0.0969 | [8] 0.103 | [9] 0.0995 | [10] 0.0971 | [11] 0.0962 | [12] 0.0928 | [13] 0.0989 | [14] 0.0953 | [15] 0.102 | [16] 0.108 | [17] 0.103 | [18] 0.0975 | [19] 0.0955 | [20] 0.0966 | [21] 0.0923 | [22] 0.0968 | [23] 0.0983 | [24] 0.121 | [25] 0.0944 | [26] 0.116 | [27] 0.12 | [28] 0.125 | [29] 0.00344 | [30] 0.0967 | [31] 0.104 | [32] 0.102 | [33] 0.0922 | [34] 0.0883 | [35] 0.0985 | [36] 0.114 | [37] 0.113 | [38] 0.101 | [39] 0.0988 | [40] 0.0969 | [41] 0.102 | [42] 0.153 | [43] 0.0924 | [44] 0.00522 | [45] 0.103 | [46] 0.095 | [47] 0.0981 | [48] 0.0981 | [49] 0.1 | [50] 0.0963 | [51] 0.0956 | [52] 0.123 | [53] 0.0923 | [54] 0.0956 | [55] 0.0988 | [56] 0.0959 | [57] 0.0997 | [58] 0.097 | [59] 0.108 | [60] 0.118 | [61] 0.0939 | [62] 0.101 | [63] 0.1 | [64] 0.102 | [65] 0.0941 | [66] 0.155 | [67] 0.0983 | [68] 0.0922 | [69] 0.103 | [70] 0.0965 | [71] 0.0967

COc1cc(CC/C(C)=N\O)ccc1OCc1ccc(Cl)c(Cl)c1
inactive: [1] 0.973 | [2] 0.964 | [3] 0.97 | [4] 0.96 | [5] 0.975 | [6] 0.963 | [7] 0.959 | [8] 0.975 | [9] 0.947 | [10] 0.983 | [11] 0.818 | [12] 0.971 | [13] 0.968 | [14] 0.973 | [15] 0.868 | [16] 0.767 | [17] 0.864 | [18] 0.968 | [19] 0.968 | [20] 0.968 | [21] 0.808 | [22] 0.983 | [23] 0.862 | [24] 0.881 | [25] 0.824 | [27] 0.871 | [28] 0.883 | [29] 0.869 | [30] 0.962 | [31] 0.849 | [32] 0.916 | [33] 0.823 | [34] 0.969 | [35] 0.786 | [36] 0.867 | [37] 0.934 | [38] 0.865 | [39] 0.852 | [40] 0.968 | [41] 0.932 | [43] 0.875 | [44] 0.865 | [45] 0.82 | [46] 0.967 | [47] 0.877 | [48] 0.968 | [49] 0.975 | [50] 0.851 | [51] 0.973 | [52] 0.885 | [53] 0.965 | [54] 0.969 | [55] 0.845 | [56] 0.978 | [57] 0.84 | [58] 0.818 | [59] 0.931 | [60] 0.842 | [61] 0.972 | [62] 0.858 | [63] 0.833 | [64] 0.873 | [65] 0.968 | [66] 0.893 | [67] 0.98 | [68] 0.968 | [69] 0.962 | [70] 0.953 | [71] 0.97
active: [26] 0.831 | [42] 0.816
